PubChem BioAssay (Tox21)
Records with an inconclusive call do not appear. Active and inactive are the calls of the source. Unless noted, calls come from the whole dose curve.

Columns and labels:
[1] = Nuclear factor erythroid 2-related factor 2/antioxidant responsive element (Nrf2/ARE) small molecule agonists: qHTS cell viability counter screen in human keratinocytes (AID 1919968; active = well fitted curve in the direction sought with a large enough effect in the repeat runs; an effect the other way counts as inactive or inconclusive; note: nearly all actives have a fitted effect of over 55% in size)
Summary of the method: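 Viability counter-screen: KeratinoSens reporter cells, DMSO-delivered compounds, 23 h at 37 C, CellTiter-Fluor fluorescence.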

[2] = Nuclear factor erythroid 2-related factor 2/antioxidant responsive element (Nrf2/ARE) small molecule agonists: luciferase reporter gene qHTS assay in human keratinocytes (AID 1919969); note: nearly all actives have a fitted effect of over 35% in size
[3] = target: Gonadotropin-releasing hormone receptor (Homo sapiens) (UniProt P30968); experiment: Human gonadotropin-releasing hormone receptor (GnRHR) small molecule agonists, calcium flux assay in GnRHR-HEK293 cells (AID 1920063); note: nearly all actives have a fitted effect of over 35% in size
Summary of the method: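 Tox21-format agonist screen using human GnRHR-expressing HEK293 cells and a fluorescent calcium dye; kinetic 3-min fluorescence reading after compound addition, 15-point concentration series run in triplicate.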

[4] = target: KiSS-1 receptor (Homo sapiens) (UniProt Q969F8); experiment: Human kisspeptin (KISS1R) small molecule agonists, calcium flux assay in KISS1R-HEK293 cells (AID 1920064; active = well fitted curve in the direction sought with a large enough effect in the repeat runs; an effect the other way counts as inactive or inconclusive)
Summary of the method: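 Intracellular calcium mobilization in KISS1R-HEK293 cells was recorded by fluorescence (Ex/Em 480/540) for 3 min following compound addition to cells pre-loaded 1 h with calcium dye.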

[5] = G protein-coupled receptor (GPCR) small molecule agonists, calcium flux assay: HEK293 wild type cell line counter screen (AID 1920065)
Summary of the method: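 In this agonist-mode screen, ATP is the positive control and DMSO the vehicle. Cells grow 18 h before a 1 h dye incubation at 37 C; signal is taken at Ex/Em 480/540 over 3 min.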

[6] = p53 small molecule agonists, cell-based qHTS assay with human liver microsomes (AID 1963577);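 note: p53 response element beta-lactamase reporter cells with liver microsomes plus NADPH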
Summary of the method: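 Reporter activation was measured by LiveBLAzer fluorescence intensity in p53RE-bla cells, which had been exposed to compounds for 16 h at 37 C alongside 0.5 mg/mL human liver microsomes and 0.5 mg/mL NADPH (final concentrations).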

[7] = p53 small molecule agonists, cell-based qHTS assay with rat liver microsomes (AID 1963578)
Summary of the method: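 Compound in DMSO added to p53RE-bla cells 5 h post-plating; rat microsomes/NADPH 0.5 mg/mL final; 16 h, 37 C; LiveBLAzer 2 h RT.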

[8] = p53 small molecule agonists, cell-based qHTS assay with human liver microsomes: qHTS cell viability counter screen (AID 1963579); note: nearly all actives have a fitted effect of over 45% in size
Summary of the method: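 HLM-supplemented (0.5 mg/mL final) and NADPH-supplemented (0.5 mg/mL final) p53RE-bla cultures, 4,000 cells per well, were dosed with compounds in DMSO for 16 h at 37 C; luminescent ATP detection (CellTiter-Glo, 30 min, room temperature) quantified surviving cells.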

[9] = p53 small molecule agonists, cell-based qHTS assay with rat liver microsomes: qHTS cell viability counter screen (AID 1963580); note: nearly all actives have a fitted effect of over 45% in size
Summary of the method: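 HCT-116 p53RE-bla, 4,000 cells/well, 5 h pre-incubation; cpd + rat liver microsomes 0.5 mg/mL + NADPH 0.5 mg/mL (final); 16 h, 37 C; CellTiter-Glo, 30 min RT; luminescence.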

[10] = p53 small molecule agonists, cell-based qHTS assay: qHTS cell viability counter screen (AID 1963581); note: nearly all actives have a fitted effect of over 45% in size
Summary of the method: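 Compounds are pinned onto HCT-116 p53RE-bla cells and left 16 h at 37 C. Following the reporter FRET read, ATP is quantified by CellTiter-Glo luminescence after 30 min at room temperature.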

[11] = p53 small molecule agonists, cell-based qHTS assay (AID 1963582; active = well fitted activation curve with a large enough effect in the signal ratio in the repeat runs, not every such curve was filed as active; the % refers to the signal ratio)
Summary of the method: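 Agonist activity was scored from beta-lactamase FRET fluorescence in p53RE-bla cells treated 16 h at 37 C with compounds in DMSO, substrate incubation being 2 h at room temperature.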

[12] = target: 5-hydroxytryptamine receptor 2A (Homo sapiens) (UniProt P28223); experiment: 5-hydroxytryptamine receptor 2A (HTR2A) small molecule agonists, cell-based qHTS assay (AID 1963587); note: nearly all actives have a fitted effect of over 30% in size
Summary of the method: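 Kinetic calcium-flux fluorescence (2 min, 1 sec intervals) after compound addition in agonist mode. HTR2A-CHO cells were cultured 18 h, then dye-loaded 1 h at 37 C.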

[13] = target: Muscarinic acetylcholine receptor M1 (Homo sapiens) (UniProt P11229); experiment: Cholinergic receptor muscarinic 1 (CHRM1) small molecule agonists, cell-based qHTS assay (AID 1963589); note: nearly all actives have a fitted effect of over 35% in size
Summary of the method: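 Stable CHRM1-CHO cells (human receptor) were incubated 18 h, dye-loaded for 1 h at 37 C and exposed to test compounds for agonist activity, with calcium-dependent fluorescence followed kinetically.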

[14] = cAMP Responsive Elements (CRE) small molecule agonists, cell-based qHTS assay (AID 1963590)
Summary of the method: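 FRET-based beta-lactamase readout (LiveBLAzer B/G, 2 h RT) quantified CRE activation in HEK 293T CRE-bla cells after 3 h treatment with DMSO-dissolved compounds.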

[15] = cAMP Responsive Elements (CRE) small molecule antagonists, cell-based qHTS assay (AID 1963591; active = well fitted inhibition curve with a large enough effect in the signal ratio in the repeat runs, not every such curve was filed as active; the % refers to the signal ratio)
Summary of the method: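 qHTS in CRE-bla HEK 293T cells: compound in DMSO, then 0.25 uM NKH477 (final), 3 h at 37 °C/5% CO2; beta-lactamase FRET read-out after 2 h substrate incubation.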

[16] = target: Beta-2 adrenergic receptor (Homo sapiens) (UniProt P07550); experiment: Adrenergic beta2 receptor (ADRB2) small molecule antagonists, cell-based qHTS assay (AID 1963592); note: series mostly up to about 92 µM; nearly all actives have a fitted effect of over 50% in size
Summary of the method: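 Cells (CHO, stable ADRB2 overexpression) incubated 18-20hr at 37C; compounds added from DMSO; agonist mix (1nM isoproterenol, 100uM IBMX, 25uM Ro-20-1724) added; 0.5hr RT; d2-cAMP and anti-cAMP-cryptate added; 1hr RT; 665/615 nm read.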

[17] = target: D(2) dopamine receptor (Homo sapiens) (UniProt P14416); experiment: Dopamine D2 receptor (DRD2) small molecule agonists, cell-based qHTS assay (AID 1963594); note: nearly all actives have a fitted effect of over 35% in size
Summary of the method: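 cAMP accumulation in DRD2-HEK293 cells measured by HTRF after 1 h detection; compounds added 10 min before NKH477 (200nM […]) forskolin-analogue stimulation, 30 min at room temperature, with Ro20-1724 present at 0.1 mM final.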

[18] = target: D(2) dopamine receptor (Homo sapiens) (UniProt P14416); experiment: Dopamine D2 receptor (DRD2) small molecule antagonists, cell-based qHTS assay (AID 1963595; active = well fitted inhibition curve with a large enough effect in the signal ratio in the repeat runs, with a control signal flat; the % refers to the signal ratio)
Summary of the method: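 Stable D2 receptor HEK293 line, 24 h after seeding. Compound preincubated 10 min, then quinpirole (12 nM) with forskolin analogue NKH477 (200 nM), 30 min, room temperature. Detection by time-resolved FRET of cAMP.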

[19] = target: Muscarinic acetylcholine receptor M1 (Homo sapiens) (UniProt P11229); experiment: Cholinergic receptor muscarinic 1 (CHRM1) small molecule antagonists, cell-based qHTS assay (AID 1963588); note: nearly all actives have a fitted effect of over 40% in size
Summary of the method: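 CHRM1-CHO calcium-flux assay, antagonist mode. Cells were seeded 18 h, dye-loaded 1 h at 37 C and given compound for 5 min at RT, then acetylcholine was added at 50nM. FDSS fluorescence was read 3 min; 15 concentrations, three runs.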

Measured: Potency

Sequence of Muscarinic acetylcholine receptor M1 (Homo sapiens) (P11229 whole entry, looked up): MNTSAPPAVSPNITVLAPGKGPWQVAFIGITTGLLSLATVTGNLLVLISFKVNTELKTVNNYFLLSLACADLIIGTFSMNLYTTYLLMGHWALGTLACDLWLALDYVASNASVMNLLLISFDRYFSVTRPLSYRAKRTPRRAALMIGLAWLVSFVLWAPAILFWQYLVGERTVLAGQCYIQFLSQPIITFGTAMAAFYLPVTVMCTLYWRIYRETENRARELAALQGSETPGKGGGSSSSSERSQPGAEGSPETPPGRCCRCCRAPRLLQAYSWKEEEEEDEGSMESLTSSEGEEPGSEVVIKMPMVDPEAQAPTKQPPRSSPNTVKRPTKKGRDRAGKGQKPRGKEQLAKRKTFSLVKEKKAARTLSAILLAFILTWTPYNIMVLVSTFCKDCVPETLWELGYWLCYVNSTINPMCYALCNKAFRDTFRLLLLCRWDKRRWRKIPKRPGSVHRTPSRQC
Sequence of D(2) dopamine receptor (Homo sapiens) (P14416 whole entry, looked up): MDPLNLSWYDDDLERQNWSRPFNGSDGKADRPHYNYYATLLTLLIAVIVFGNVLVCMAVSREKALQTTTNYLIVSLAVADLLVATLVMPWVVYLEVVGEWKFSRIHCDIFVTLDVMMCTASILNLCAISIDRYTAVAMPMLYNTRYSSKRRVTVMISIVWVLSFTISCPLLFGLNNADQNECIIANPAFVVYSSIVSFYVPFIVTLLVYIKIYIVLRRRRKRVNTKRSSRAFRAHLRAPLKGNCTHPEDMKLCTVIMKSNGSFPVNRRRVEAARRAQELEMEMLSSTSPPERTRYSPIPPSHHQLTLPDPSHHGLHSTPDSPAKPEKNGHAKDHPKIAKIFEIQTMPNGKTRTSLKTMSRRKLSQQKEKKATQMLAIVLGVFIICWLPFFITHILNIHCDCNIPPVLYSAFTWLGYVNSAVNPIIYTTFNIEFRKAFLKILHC
Sequence of 5-hydroxytryptamine receptor 2A (Homo sapiens) (P28223 whole entry, looked up): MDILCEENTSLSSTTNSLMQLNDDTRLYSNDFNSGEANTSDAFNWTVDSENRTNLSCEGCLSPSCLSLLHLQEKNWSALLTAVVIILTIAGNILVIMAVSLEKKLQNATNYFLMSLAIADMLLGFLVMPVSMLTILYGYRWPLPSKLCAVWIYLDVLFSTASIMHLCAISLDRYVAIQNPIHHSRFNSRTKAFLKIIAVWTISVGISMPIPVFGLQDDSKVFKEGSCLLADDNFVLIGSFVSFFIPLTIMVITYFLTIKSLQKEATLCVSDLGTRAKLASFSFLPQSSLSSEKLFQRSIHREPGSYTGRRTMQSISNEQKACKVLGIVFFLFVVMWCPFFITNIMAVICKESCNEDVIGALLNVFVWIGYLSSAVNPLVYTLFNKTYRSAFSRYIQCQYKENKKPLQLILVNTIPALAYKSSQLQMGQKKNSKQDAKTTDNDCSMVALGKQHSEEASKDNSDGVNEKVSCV
Sequence of Gonadotropin-releasing hormone receptor (Homo sapiens) (P30968 whole entry, looked up): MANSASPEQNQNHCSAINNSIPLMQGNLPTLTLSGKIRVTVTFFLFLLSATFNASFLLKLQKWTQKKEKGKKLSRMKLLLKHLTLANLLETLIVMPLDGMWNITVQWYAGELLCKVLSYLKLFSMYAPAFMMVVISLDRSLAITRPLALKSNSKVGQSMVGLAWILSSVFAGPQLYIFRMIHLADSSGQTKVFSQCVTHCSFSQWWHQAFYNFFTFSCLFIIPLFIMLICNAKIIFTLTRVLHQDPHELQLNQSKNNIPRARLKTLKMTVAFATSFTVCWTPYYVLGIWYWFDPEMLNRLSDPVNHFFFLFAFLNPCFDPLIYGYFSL
Sequence of Beta-2 adrenergic receptor (Homo sapiens) (P07550 whole entry, looked up): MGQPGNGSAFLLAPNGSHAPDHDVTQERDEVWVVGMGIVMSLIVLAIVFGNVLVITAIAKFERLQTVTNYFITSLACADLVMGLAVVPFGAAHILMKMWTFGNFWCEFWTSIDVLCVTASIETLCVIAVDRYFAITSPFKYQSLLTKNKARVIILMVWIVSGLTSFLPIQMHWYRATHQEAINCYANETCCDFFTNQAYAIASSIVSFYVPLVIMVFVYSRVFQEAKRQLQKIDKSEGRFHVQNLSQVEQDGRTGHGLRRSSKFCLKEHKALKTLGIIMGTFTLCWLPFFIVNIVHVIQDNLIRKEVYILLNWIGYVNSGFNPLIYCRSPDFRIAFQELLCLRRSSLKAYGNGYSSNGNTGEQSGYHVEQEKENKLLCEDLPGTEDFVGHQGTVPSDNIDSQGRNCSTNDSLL
Sequence of KiSS-1 receptor (Homo sapiens) (Q969F8 whole entry, looked up): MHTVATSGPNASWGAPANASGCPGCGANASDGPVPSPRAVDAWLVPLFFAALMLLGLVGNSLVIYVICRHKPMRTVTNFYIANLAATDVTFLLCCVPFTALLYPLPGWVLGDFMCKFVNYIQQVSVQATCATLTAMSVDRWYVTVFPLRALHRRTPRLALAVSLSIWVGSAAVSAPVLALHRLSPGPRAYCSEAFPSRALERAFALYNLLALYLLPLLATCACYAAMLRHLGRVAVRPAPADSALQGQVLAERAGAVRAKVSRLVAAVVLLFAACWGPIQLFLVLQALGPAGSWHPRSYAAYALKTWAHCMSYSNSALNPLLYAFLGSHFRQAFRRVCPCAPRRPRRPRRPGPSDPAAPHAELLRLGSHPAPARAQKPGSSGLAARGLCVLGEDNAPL

COc1ccc(C=O)cc1O
not listed: [19]
inactive: all other assays above

N#Cc1c(Cl)cccc1Cl
not listed: [14] | [19]
inactive: all other assays above

NC1=NC(=O)C(c2ccccc2)O1 (centres undefined)
not listed: [12] | [13] | [14] | [19]
inactive: all other assays above

ClC=C(Cl)Cl
not listed: [12] | [14] | [16] | [18]
inactive: all other assays above

CC(C)CC(C)N (centres undefined)
not listed: [16] | [18]
inactive: all other assays above

CC(Cl)(Cl)Cl
not listed: [12] | [13] | [19]
inactive: all other assays above

CC(Cc1ccc(OCC(=O)O)cc1)NCC(O)c1csc(C(F)(F)F)n1 (centres undefined)
not listed: [10] | [16] | [17]
inactive: all other assays above
